The results in this text go back to PubChem BioAssay AID1220 (Sanford-Burnham Center for Chemical Genomics, 2008).

Screen size: about 190,000 compounds; about 1,300 (0.68%) were called active. Many of the other results were omitted from the sample, so actives are more common in it than they were. A number with no mark means an inactive call. No stated cut-off is given here; in the data, active means inhibition above about 50%; inactive means the rest.

Chain of Mannose-6-phosphate isomerase (Homo sapiens) (P34949 whole entry, looked up): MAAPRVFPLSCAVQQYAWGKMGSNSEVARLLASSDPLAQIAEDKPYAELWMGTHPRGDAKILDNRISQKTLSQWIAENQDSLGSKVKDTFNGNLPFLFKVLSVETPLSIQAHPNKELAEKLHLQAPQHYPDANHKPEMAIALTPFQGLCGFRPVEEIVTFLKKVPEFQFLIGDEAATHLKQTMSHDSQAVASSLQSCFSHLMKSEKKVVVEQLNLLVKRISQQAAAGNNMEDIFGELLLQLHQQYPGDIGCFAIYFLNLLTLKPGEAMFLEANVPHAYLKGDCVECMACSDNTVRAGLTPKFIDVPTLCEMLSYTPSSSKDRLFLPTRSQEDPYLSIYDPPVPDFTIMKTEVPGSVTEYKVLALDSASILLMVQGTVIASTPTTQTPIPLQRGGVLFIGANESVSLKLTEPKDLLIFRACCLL

The experiment has as its target Mannose-6-phosphate isomerase (Homo sapiens) (UniProt P34949). The experiment is described as follows: MPI inhibition at elevated mannose 6-phosphate – biochemical, fluorescence intensity, high mannose 6-phosphate, primary screen (AID 1220). The settings on record: recombinant PMI enzyme, coupled fluorescence intensity; at 20 µM; stronger effect = higher value.
In general, inhibition refers to the drop in the measured response relative to a control, in per cent. With `COc1ccc(CCNC(=O)c2ccc(SC)cc2OC)cc1`, the inhibition was -1.4%. In the case of `CCOC(=O)Nc1ccc2c(c1)N(C(=O)OC)c1ccccc1CC2` it was -3.2%; in that of `COc1cc(-c2nc3ccccn3c2/N=C/c2cc(OC)c(O)cc2Cl)ccc1O`, 41.9%. On to `Cc1nnc(NC(=O)CSc2nccn2C)s1`, for which the inhibition is -2.9%.

As for `COC(=O)c1nc2ccc(N3CCOCC3)cc2c(C)c1C(=O)OC`, the inhibition is 64.4% (active). In the case of `Cc1cccc(N2C(=O)CC(N3CCOCC3)C2=O)c1` (stereo not drawn) it was -1.5%; in that of `CCOc1ccc(NC(=O)c2ccccc2O)cc1`, -0.8%. In the case of `COc1cc(NCCC(=O)c2cccs2)c(OC)cc1Cl` it was 51.4% (active); in that of `CCc1ccccc1OCCCCCNCCO`, 1.5%; in that of `CCc1nnc(NC(=O)CCC(=O)N2CCN(CCc3ccccc3)CC2)s1`, -5.9%. In the case of `CC(C)N(C(=O)CSc1nnc(CN2CCCCCC2=O)n1-c1ccccn1)C(C)C` it was -4.7%; in that of `Cn1c2ccccc2c2ncn(CCC3=CCCCC3)c(=O)c21`, 9.7%. `CC(C)CC[n+]1ccn(C2=C([O-])c3ccccc3C(=O)/C2=N\S(=O)(=O)c2ccccc2)c1`: the inhibition is 47%. In the case of `COc1cccc(CN2CCNC(=O)C2CC(=O)NCc2cn3ccccc3n2)c1OC` (stereo not drawn) it was 7.8%.

`CCCCc1nnc(NC(=O)CSc2nc(N)cc(=O)[nH]2)s1`: the inhibition was 51.1% (active). With `COc1ccc(C2C(C(C)=O)=C(O)C(=O)N2CCCn2ccnc2)cc1` (stereo not drawn) the figure was -4%. With `C=CCN1C(=O)c2cccc3c(Br)ccc(c23)C1=O` the figure was 4.2%; with `Cc1cc(NC(=O)COc2cccc(C)c2C)no1`, 4.6%; with `CCOC(=O)N1CCN(c2cc(NCCC(=O)O)c3c4c(onc24)-c2ccccc2C3=O)CC1`, -2.8%. With `O=C(O)Cc1ccc(NC(=O)c2cnccn2)cc1` the figure was -9.7%; with `CCN(CC)c1ccc(NC(=O)c2ccccc2F)cc1S(=O)(=O)Nc1ccccc1OC`, -13.8%.

For `COC(=O)c1ccc(C(=O)Nc2ccc(C(C)C)cc2N)cc1`, the inhibition is -2.9%. With `Cc1nc([N+](=O)[O-])nn1C12CC3CC(CC(Cl)(C3)C1)C2` the figure was -2.6%; with `O=C1C2C3C=CC(CC3)C2C(=O)N1/N=C/c1ccc(O)c(O)c1` (stereo not drawn), -11.1%; with `CN=c1scc(-c2cccs2)n1/N=C/c1ccccc1O`, 14.7%. With `COC(=O)c1cn(C)c2ccc(S(=O)(=O)N3CCOCC3)cc2c1=O` the figure was 0.8%. In the case of `NC(=O)C1=C[C@@H](c2csc3ccccc23)C[C@@H](OCCCCO)O1` it was 59.2% (active).

For the molecule `O=S(=O)(c1ccc2c(c1)oc1ccccc12)N1CCOCC1`, the inhibition is 3.7%. With `CN(C)N1C(N)=C(C#N)C(c2cccnc2)C2=C1CCCC2=O` (stereo not drawn) the figure was 57.9% (active); with `COc1ccc(N(Cc2cc3cc(OC)ccc3[nH]c2=O)C(=O)C2CCCO2)cc1` (stereo not drawn), 7.7%; with `CCOc1ccc(S(=O)(=O)N(CC(=O)NC2CCCCC2C)Cc2ccco2)cc1` (stereo not drawn), 3.3%.

For `CC(=O)Nc1cc(N=Cc2ccc(O)cc2O)c(Cl)cc1Cl`, the inhibition is 44.8%. With `Cc1ccc(S(=O)(=O)N2CCOCC2)cc1NC(=O)CN1CCN(c2ccc(O)cc2)CC1` the figure was 53.9% (active); with `CCCc1cc(=O)oc2cc(C)cc(O)c12`, 2.5%; with `Cc1c(N=C2C(=O)Nc3ccccc32)c(=O)n(-c2ccccc2)n1C`, 14.2%.

Take `Oc1c(Cl)cccc1C=Nc1cc(C(F)(F)F)ccc1N1CCCC1`: the inhibition is 7.1%.

As to `CCOC(=O)Cc1csc(NC(=O)NC2(C(F)(F)F)Oc3ccccc3O2)n1`, the inhibition is 21.4%. In the case of `NNc1ccc2c(C(F)(F)F)cc(C(F)(F)F)nc2n1` it was -7.7%; in that of `CC(=O)c1ccc(NC(=S)NCc2cccnc2)cc1`, -2.6%; in that of `CCn1c(Cc2ccccc2)nnc1SCC(=O)NC(C)(C)C`, 52.9% (active).

For `CCOC(=O)Cc1csc(NC(=O)CSc2nnc(-n3nc(C)cc3C)c3ccccc23)n1`, the inhibition is 6.3%. In the case of `CN(C)c1ccc(C(=S)N2CCN(C(=S)Nc3cccc4ccccc34)CC2)cc1` it was 51.7% (active); in that of `O=C(CN(c1ccc(Br)cc1)S(=O)(=O)c1ccc(Cl)c([N+](=O)[O-])c1)NCCc1ccccc1`, -3.9%. Take `COc1cc2c(C#N)c(N3CCN(c4ccccc4OC)CC3)nc(N)c2c(N)n1`: the inhibition was 54% (active). With `CCCN1CCN(CCCNC(=O)CCNC(=O)Cn2ccc3ccccc3c2=O)CC1` the figure was -3.5%. With `Nc1ccc(-c2ccc(N)c([N+](=O)[O-])c2)cc1[N+](=O)[O-]` the figure was -2.3%; with `COc1cccc(C=NCC(C)N=Cc2cccc(OC)c2O)c1O` (stereo not drawn), 52.3% (active). For `Cc1c(-n2cc(C(=O)O)c(=O)c3cc(F)c(N4CCCC4)c(F)c32)c(=O)n(-c2ccccc2)n1C`, the inhibition is 16%. With `c1ccc(-c2nc3ccccc3[nH]2)nc1` the figure was 15.7%.

As for `CCCS(=O)(=O)C(=C(Nc1ccccc1)Nc1ccccc1)S(=O)(=O)CCC`, the inhibition is -4.7%. In the case of `Cc1ccc(S(=O)(=O)Nc2ccc(O)c(Sc3ncn[nH]3)c2)cc1` it was 27.6%. Take `COc1nnc(-c2ccc(N3CCCCC3)c(NC(C)=O)c2)c2ccccc12`: the inhibition is -9.2%. With `COc1ccc(C(=O)N/N=C(\C)CC(=O)N2CCN(C=O)CC2)cc1` the figure was -9.2%. In the case of `C(=Nc1ccc(Nc2ccccc2)cc1)c1ccc2ccccc2c1` it was -17.3%.

On to `Cc1nn(-c2ccccc2)c(C)c1/C=C/C(=O)OCC(=O)NC1CCS(=O)(=O)C1` (stereo not drawn), for which the inhibition is -6.3%. In the case of `C=CCNC(=S)Nc1ccccc1` it was 9%.

On to `Cc1ccccc1CSc1nc2c(c(=O)[nH]1)CCC2`, for which the inhibition was 6.8%.

Turning to `C=C1c2ccccc2NC(=S)N1Cc1ccc2c(c1)OCO2`, the inhibition is -15.3%. As for `Cc1cc(NC(=O)c2sc(Nc3ccc(F)c(Cl)c3)nc2N)no1`, the inhibition is -10.8%. Consider `C#CCNC(=O)C1=C[C@@H](c2ccccc2)C[C@@H](OCc2ccc(CO)cc2)O1`, for which the inhibition was 28.3%. In the case of `Cc1ccccc1NC(=S)N1CCCC1` it was 52.6% (active); in that of `COc1ccc(N(CC(=O)NCc2ccccc2OC)S(=O)(=O)c2ccccc2[N+](=O)[O-])c(OC)c1`, -1.5%; in that of `COc1cccc(-c2nn3c(-c4cc(C)[nH]n4)nnc3s2)c1`, -5.7%. In the case of `COCCCn1c(=N)c(C(=O)NCC2CCCO2)cc2c(=O)n3ccccc3nc21` (stereo not drawn) it was 5.1%; in that of `O=C(CCc1ccccc1)NNc1cc(N2CCCCC2)nc(N2CCCCC2)n1`, 53.4% (active).

`CCOC(=O)C1=C(C)N(C)C(=O)NC1c1c(C)nn(-c2ccc(C)cc2)c1Cl` (stereo not drawn): the inhibition was -4%. In the case of `Oc1ccc(C=Nc2ccc(N3CCOCC3)cc2)c(O)c1` it was 13.7%; in that of `COc1ccc(-c2cccc(C(=O)NCC(=O)O)c2)cc1`, 2.2%.

Take `CCN(CC)C(=O)Cn1cc(S(=O)(=O)CC(=O)NCCc2ccc(OC)c(OC)c2)c2ccccc21`: the inhibition is 20.4%. With `CC(C)c1ccccc1NC(=S)NCc1ccccc1F` the figure was 1.9%; with `CCOC(=O)C1CCN(C(C)=C2C(=O)c3ccccc3C2=O)CC1`, -9.2%. In the case of `O=c1[nH]n(-c2ccccc2)c(=O)c2ccccc12` it was -0.9%; in that of `COc1ccc(-n2c(C)c3c(OC)cccc(=O)c3c2C)cc1`, 46.4%; in that of `CCc1nnc(NC(=O)c2ccc(N(C)S(=O)(=O)c3ccccc3)cc2)s1`, -6.4%. With `O=CN1CCN(C(C(=O)NC2CCCCC2)c2cc3c(cc2[N+](=O)[O-])OCO3)CC1` (stereo not drawn) the figure was 58.3% (active); with `CCOC(=O)c1c(C)oc2c1c(C(c1cccnc1)N1CCOCC1)c(O)c1ccccc12` (stereo not drawn), 58% (active); with `COc1ccc(CCNC(=O)CCCn2nc(C)c([N+](=O)[O-])c2C)cc1OC`, 8.3%. Regarding `O=C(CSc1n[nH]c(-c2cccs2)n1)NCc1cccs1`, the inhibition is 0.2%. With `Cc1ccccc1-c1nsc(SCC(=O)Nc2ccc3c(c2)OCO3)n1` the figure was 14.2%; with `C=CCn1c(SCC(=O)c2ccc(Cl)cc2)nnc1-c1ccc2c(c1)OCO2`, -0.6%. In the case of `Clc1ccc(-c2nnc3n2CCCCS3)cc1` it was -8.4%; in that of `O=P(CO)(Cc1ccccc1)Cc1ccccc1`, 5%; in that of `C=CCNC(=S)Nc1cccc(NC(=S)NCC=C)c1`, 5.5%. In the case of `CCOc1cc(/C=C2\C(=O)N(CCc3ccc(OC)c(OC)c3)C(C)=C2C(=O)OC)ccc1O` it was 50.6% (active). `CCOC(=O)c1ccccc1N=N/C(C(C)=O)=C(/C)O`: the inhibition is 3.4%. With `O=C(CN1CCC(C(O)(c2ccccc2)c2ccccc2)CC1)Nc1ccccc1` the figure was -1.7%; with `COc1ccc(OCC(=O)Nn2c(-c3ccc(C)cc3)nc3ccccc3c2=O)cc1`, 12.7%; with `COc1ccc(N/C=C/C(=O)C(F)(F)F)cc1`, 14.6%. In the case of `Cc1ccc2[nH]c(=O)c(C(c3nnnn3C3CCCC3)N3CCCc4ccccc43)cc2c1` (stereo not drawn) it was 61.4% (active); in that of `Cc1cccc(OCCOc2ccccc2C=C(C#N)C#N)c1`, 11%. On to `COc1ccccc1N1CCN(C2=Nc3cccc4cccc2c34)CC1`, for which the inhibition is 27.3%. In the case of `NC(=O)C1=C[C@H](c2ccccc2)C[C@H](OCc2ccc(CO)cc2)O1` it was 59.2% (active); in that of `CCc1ccc(C(=O)NN(C(=O)c2ccc(CC)cc2)C(C)(C)C)cc1`, 14.2%.

Take `CCOc1cc(CNc2ccc(N3CCOCC3)cc2)cc(Br)c1OCC`: the inhibition was 14.8%. With `Cc1cc(S(=O)(=O)n2cnc3ccccc32)c(C)cc1Cl` the figure was -20.1%; with `CN1CC=C2C(C#N)=C(N)C(C#N)(C#N)[C@H](c3ccoc3)[C@H]2C1`, 15.1%; with `CCOC(=O)c1cnc(SC2CCc3ccccc3C2=O)nc1N` (stereo not drawn), 53% (active).

Consider `CC(=O)c1cccc(NC(=O)C(=O)Nc2cccc3ccccc23)c1`, for which the inhibition was -6.5%. With `Nc1cc2c(cc1C(=O)c1ccccc1F)OCCO2` the figure was 13.3%. With `CN(CCC#N)C(=O)COc1ccc(Br)cc1Cl` the figure was -5.3%; with `O=C(NCCN1CCOCC1)c1cc2cc(Br)ccc2oc1=O`, 9.2%. Regarding `O=C(CCCC(=O)N1CCc2ccccc21)N1CCc2ccccc21`, the inhibition was -6.6%.

With `CCc1ccccc1N1CSC2=C(C#N)C(c3ccccc3F)CC(=O)N2C1` (stereo not drawn), the inhibition is -5.1%.
